We go through 34 molecules from PubChem BioAssay (NCATS).

Several values for one entry are separate records, joined by “and”; a condition that tells them apart may be missing. Equal entries are not always repeated. Results filed as inconclusive are left out. Some compounds were tested as several samples or in several runs, with calls that do not always agree. Unmarked numbers belong to inactive results. Activity calls are given as the source filed them. Calls come from the whole dose curve; as a rule, active = well fitted inhibition curve with a large enough effect; inconclusive = small, poorly fitted or top-dose-only effect; inactive = flat fitted curve, though single readings scatter.

This test can be described thus: Drug repurposing screens with cells derived from glioblastoma tumor samples (AID 1345199). Note: nearly all actives have a fitted effect of over 40% in size. As to conditions: GBM patient neurospheres viability, ATP luminescence, 48 h. The method in brief:
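Four patient lines of CD133+ GBM neurospheres were screened at several concentrations; hits were retested in those lines plus three slower-growing GBM lines, using 48-hour treatment and ATP-based viability.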

Where [1] appears, read: at 45.9 µM (top of the series), tumour line D.
Where [2] appears, read: at 46 µM (top of the series), tumour line A.
[3] abbreviates: at 45.9 µM (top of the series), tumour line B.
Where [4] appears, read: at 46.1 µM (top of the series), tumour line C.
Where [5] appears, read: at 20 µM (top of the series), tumour line C.
[6] abbreviates: at 21.2 µM (top of the series), tumour line B.
Setting [7] is: at 21.2 µM (top of the series), tumour line D.
% is set by controls: 0 for no effect and ±100 for the full control effect; potency is the fitted concentration of half-maximal effect.

For `CC(=O)OC[C@H]1O[C@@H](n2ncc(=O)[nH]c2=O)[C@H](OC(C)=O)[C@@H]1OC(C)=O`, the activity, negative = cell killing was -20.8% under setting [1] and -30.4% under setting [2].
Consider `Cc1ccc(S(=O)(=O)NC(=O)NC2CCCC2)cc1`, for which the activity, negative = cell killing is, setting by setting: under setting [3], -10.4%; under setting [1], -9.83%; under setting [4], -7.67%.
`C[C@@H](O)[C@H]1C(=O)N2C(C(=O)O)=C(S[C@@H]3CN[C@H](CNS(N)(=O)=O)C3)[C@H](C)[C@H]12`: the activity, negative = cell killing reads like this: under setting [3], -1.99%; under setting [1], 1.38%; under setting [2], -14.9%; under setting [4], -16.7%.
With `CCOC(=O)C(C#N)=C(c1ccccc1)c1ccccc1`, the activity, negative = cell killing by setting is: under setting [3], -12.8%; under setting [1], -4.23%. Besides, the Potency (tumour line A) is 11.2 µM (active).
Regarding `Cc1cn([C@H]2C[C@H](F)[C@@H](CO)O2)c(=O)[nH]c1=O`, the activity, negative = cell killing is -16.6% under setting [3], -21.3% under setting [1] and -27% under setting [4].
Regarding `CN1CCc2cccc3c2[C@H]1Cc1ccc(O)c(O)c1-3`, under setting [4], the activity, negative = cell killing was -0.121%. Further, the Potency (tumour line A) is 11.2 µM (active).
In the case of `C=C[C@H]1CN2CC[C@H]1C[C@H]2[C@H](O)c1ccnc2ccc(OC)cc12`, the activity, negative = cell killing is, setting by setting: under setting [3], -17.2% and -20.5%; under setting [4], -25.6% and -17.6%. Moreover, the Potency (tumour line A) is 11.2 µM (active) and 17.8 µM (active).
Regarding `c1ccc(-c2nc[nH]c2-c2ccccc2)cc1`, the activity, negative = cell killing under setting [3] is -16.2%.
For `CC(CNC1CCCCC1)OC(=O)c1ccccc1` (configuration not stated), the activity, negative = cell killing runs as follows: under setting [5], 10.5%; under setting [6], -8.26%; under setting [7], -19.5%.
For the molecule `COc1ccc(CN(CCN(C)C)c2ncccn2)cc1`, the activity, negative = cell killing by setting is: under setting [3], -6.69%; under setting [4], -7.28%.
`CC(=O)O[C@H]1C[C@@H]2CC[C@@H]3[C@H](CC[C@@]4(C)[C@H]3C[C@H]([N+]3(C)CCCCC3)[C@@H]4OC(C)=O)[C@@]2(C)C[C@@H]1N1CCCCC1`: the activity, negative = cell killing is, setting by setting: under setting [3], -12.1%; under setting [1], -1.11%; under setting [4], -3.89%.
Consider `CCOC(=O)c1ccc(N)cc1`, for which the activity, negative = cell killing under setting [7] was -25.1%. In addition, the Potency (tumour line B) was 14.1 µM (active).
On to `CN1CCN(C2=Nc3ccccc3Sc3ccc(Cl)cc32)CC1`, for which the activity, negative = cell killing under setting [4] is -6.22%. Further, the Potency was 7.94 µM (active) (tumour line A) and 17.8 µM (active) (tumour line D).
For `COc1ccc(C(=O)c2ccccc2O)c(O)c1`, the activity, negative = cell killing was -19.6% under setting [5], 4.62% under setting [6] and -15.3% under setting [7].
`Oc1ccccc1C=NCc1ccccc1`: the activity, negative = cell killing runs as follows: under setting [3], -13.2%; under setting [1], -14.3%; under setting [4], -2.77%.
Take `COc1cc(NS(=O)(=O)c2ccc(N)cc2)ncn1`: the activity, negative = cell killing by setting is: under setting [5], 5.16%; under setting [6], 4.65%; under setting [7], -16.4%.
Consider `C#C[C@]1(OC(C)=O)CC[C@H]2[C@@H]3CCC4=C/C(=N/O)CC[C@@H]4[C@H]3CC[C@@]21CC`, for which the activity, negative = cell killing under setting [4] was -21.9%. The Potency (tumour line A) was 8.91 µM (active).
For the molecule `CC[C@]12CCCN3CCc4c(n(c5ccccc45)C(=O)C1)[C@@H]32`, the activity, negative = cell killing is, setting by setting: under setting [6], -16.8%; under setting [7], -29.4%. The Potency (tumour line A) was 6.31 µM (active).
`C#C[C@]1(O)CC[C@H]2[C@@H]3CCc4cc(OC)ccc4[C@H]3CC[C@@]21C`: the activity, negative = cell killing reads like this: under setting [3], -27.2%; under setting [4], -5.96%. In addition, the Potency (tumour line A) was 39.8 µM (active).
With `CC(=O)Nc1ccc(S(=O)(=O)Nc2ccc([N+](=O)[O-])cc2)cc1`, the activity, negative = cell killing was -8.95% under setting [3], -28.3% under setting [1] and 10.9% under setting [4].
Regarding `COc1ccc(/C=N/NC(=O)c2ccncc2)cc1OC`, the activity, negative = cell killing is -3.24% under setting [3], -6.28% under setting [1] and -25% under setting [4].
Take `CCOC(=O)c1c(N)sc2c1CCN(Cc1ccccc1)C2`: the activity, negative = cell killing under setting [4] was -15.7%. For the same molecule, for the setting “tumour line A”, the Potency is 11.2 µM (active).
On to `O=C(c1ccc(F)cc1)C1CCN(CCn2c(=S)[nH]c3ccccc3c2=O)CC1`, for which the activity, negative = cell killing under setting [3] is -29.1%. The Potency was 12.6 µM (active) (tumour line A) and 20.6 µM (active) (tumour line C).
On to `C/C=C/C=N/NC(=O)c1ccncc1`, for which the activity, negative = cell killing reads like this: under setting [3], -13.6%; under setting [1], -18.3%; under setting [4], -22.3%.
In the case of `CN1CCC(OC(c2ccccc2)c2ccccc2)CC1`, the activity, negative = cell killing is 1.79% under setting [5] and -9.68% under setting [6]. Further, the Potency (tumour line A) is 7.08 µM (active).
In the case of `Cc1cccc(C)c1NC(=O)CN1CCCCCC1`, the activity, negative = cell killing runs as follows: under setting [3], -3.5%; under setting [1], -16.9%; under setting [4], -16.8%. Further, the Potency (tumour line A) was 35.5 µM (active).
`CC(=O)O[C@]1(C(C)=O)CC[C@H]2[C@@H]3C=C(Cl)C4=CC(=O)CC[C@]4(C)[C@H]3CC[C@@]21C`: under setting [3], the activity, negative = cell killing is -21.1%.
Turning to `C=C[C@@]1(C)CC(=O)[C@]2(O)[C@@]3(C)[C@@H](O)CCC(C)(C)[C@@H]3[C@H](O)[C@H](OC(C)=O)[C@@]2(C)O1`, the activity, negative = cell killing by setting is: under setting [3], 7.18%; under setting [4], -36.3%.
On to `O=c1[nH]c(=O)n([C@H]2C[C@H](O)[C@@H](CO)O2)cc1F`, for which the activity, negative = cell killing under setting [4] was -17.1%. Also, the Potency (tumour line A) was 0.891 µM (active).
In the case of `CCC(Cc1c(I)cc(I)c(N)c1I)C(=O)O` (configuration not stated), the activity, negative = cell killing under setting [5] is 4.71%; the activity, negative = cell killing under setting [6] was 4.87%; the activity, negative = cell killing under setting [7] is 3.32%; the activity, negative = cell killing (at 21.3 µM (top of the series), tumour line A) was -20%.
On to `NC1CCN(c2nc3c(cc2F)c(=O)c(C(=O)O)cn3-c2ccc(F)cc2F)C1` (configuration not stated), for which the activity, negative = cell killing by setting is: under setting [3], -3.86%; under setting [1], -30%; under setting [2], -29.1%.
For the molecule `CCc1oc2ccccc2c1C(=O)c1cc(I)c(O)c(I)c1`, under setting [4], the activity, negative = cell killing was -3.24%.
Take `C[N+]12CCC(CC1)C(OC(=O)C(O)(c1ccccc1)c1ccccc1)C2` (configuration not stated): the activity, negative = cell killing is, setting by setting: under setting [5], -3.46%; under setting [6], -10.6%; under setting [7], -5.49%.
As to `Cc1cc(NS(=O)(=O)c2ccc(N)cc2)nc(C)n1`, the activity, negative = cell killing runs as follows: under setting [3], -14.8%; under setting [1], -16.4%; under setting [2], -27.1%; under setting [4], -10.5%.
